# Laboratory results taken from PubChem BioAssay AID1159580 (chemical genetic matrix, 2015).
# Where “and” joins values, the source holds several entries; their conditions need not be identical. Equal entries are not always repeated. Hit rate of the full screen: of about 5,500 compounds, about 2,000 (36%) were called active. Inconclusive results (about 18%) are left out. Cut-off read from the data, not from the text of the source: active = normalized growth mostly below about 0.91 (no sharp cut-off); inconclusive = no clear call, values can overlap the other calls; inactive = mostly above about 0.92. The list shows a part of the results. Some structures have more than one record in an assay (separate samples or runs), and their calls can disagree.
# Test: chemical genetic growth profiling, strain panel (AID 1159580);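 note: tested at 20 µM; growth read once vehicle control cultures reached saturation at 30 °C; 1 = growth at the plate median or of vehicle wells; lower values mean less growth of the strain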
# Conditions: S. cerevisiae deletion strains, growth OD
smiles,measurement,setting,value
CN1CCN(CCCN2c3ccccc3Sc3ccc(Cl)cc32)CC1,normalized growth,"locus YAL013W, strain DEP1, stronger effect = lower value",0.216 (active) and 1.03 (inactive)
same,normalized growth,"locus YAL021C, strain ccr4, stronger effect = lower value",0.706 (active)
same,normalized growth,"locus YAL026C, strain drs2, stronger effect = lower value",0.0669 (active)
same,normalized growth,"locus YAL030W, strain snc1, stronger effect = lower value",0.922 (active)
same,normalized growth,"locus YAL040C, strain CLN3, stronger effect = lower value",0.97 (inactive)
same,normalized growth,"locus YBL061C, strain skt5, stronger effect = lower value",0.888 (active)
same,normalized growth,"locus YBR009C, strain hhf1, stronger effect = lower value",0.8 (active)
same,normalized growth,"locus YBR021W, strain FUR4, stronger effect = lower value",0.413 (active)
same,normalized growth,"locus YBR023C, strain chs3, stronger effect = lower value",0.868 (active)
same,normalized growth,"locus YBR171W, strain sec66, stronger effect = lower value",0.987 (inactive)
same,normalized growth,"locus YBR229C, strain ROT2, stronger effect = lower value",1 (inactive)
same,normalized growth,"locus YBR231C, strain swc5, stronger effect = lower value",0.663 (active)
same,normalized growth,"locus YCL011C, strain gbp2, stronger effect = lower value",0.772 (active)
same,normalized growth,"locus YCL016C, strain dcc1, stronger effect = lower value",0.938 (inactive)
same,normalized growth,"locus YCL029C, strain bik1, stronger effect = lower value",1.03 (inactive)
same,normalized growth,"locus YCL061C, strain MRC1 (second series), stronger effect = lower value",0.997 (inactive)
same,normalized growth,"locus YCL069W, strain vba3, stronger effect = lower value",0.966 (inactive)
same,normalized growth,"locus YCR088W, strain abp1, stronger effect = lower value",0.831 (active)
same,normalized growth,"locus YDL005C, strain med2, stronger effect = lower value",1 (inactive)
same,normalized growth,"locus YDL035C, strain GPR1, stronger effect = lower value",0.214 (active)
same,normalized growth,"locus YDL040C, strain nat1, stronger effect = lower value",0.964 (inactive)
same,normalized growth,"locus YDL074C, strain BRE1, stronger effect = lower value",0.296 (active)
same,normalized growth,"locus YDL101C, strain DUN1, stronger effect = lower value",0.965 (inactive)
same,normalized growth,"locus YDL134C, strain PPH21, stronger effect = lower value",0.982 (inactive)
same,normalized growth,"locus YDL185W, strain tfp1, stronger effect = lower value",0.964 (inactive)
same,normalized growth,"locus YDL192W, strain arf1, stronger effect = lower value",0.0937 (active)
same,normalized growth,"locus YDR001C, strain nth1, stronger effect = lower value",0.993 (inactive)
same,normalized growth,"locus YDR069C, strain doa4, stronger effect = lower value",0.804 (active)
same,normalized growth,"locus YDR101C, strain arx1, stronger effect = lower value",0.929 (inactive)
same,normalized growth,"locus YDR137W, strain rgp1, stronger effect = lower value",1.26 [resistant] (active)
same,normalized growth,"locus YDR150W, strain NUM1, stronger effect = lower value",0.563 (active)
same,normalized growth,"locus YDR159W, strain sac3, stronger effect = lower value",0.974 (inactive)
same,normalized growth,"locus YDR162C, strain NBP2, stronger effect = lower value",0.0524 (active)
same,normalized growth,"locus YDR195W, strain ref2",1.15 [resistant] (active)
same,normalized growth,"locus YDR297W, strain sur2, stronger effect = lower value",0.968 (inactive)
same,normalized growth,"locus YDR318W, strain mcm21, stronger effect = lower value",0.91 (active)
same,normalized growth,"locus YDR334W, strain swr1, stronger effect = lower value",0.94 (inactive)
same,normalized growth,"locus YDR335W, strain msn5, stronger effect = lower value",0.96 (inactive)
same,normalized growth,"locus YDR363W, strain ESC2, stronger effect = lower value",0.891 (inactive)
same,normalized growth,"locus YDR388W, stronger effect = lower value",0.805 (active)
same,normalized growth,"locus YDR392W, strain spt3, stronger effect = lower value",0.954 (inactive)
same,normalized growth,"locus YDR502C, strain sam2, stronger effect = lower value",0.39 (active)
same,normalized growth,"locus YEL003W, strain gim4, stronger effect = lower value",0.832 (active)
same,normalized growth,"locus YEL037C, strain rad23, stronger effect = lower value",0.963 (inactive)
same,normalized growth,"locus YEL061C, strain CIN8 (second series), stronger effect = lower value",0.986 (inactive)
same,normalized growth,"locus YEL061C, strain CIN8, stronger effect = lower value",0.664 (active)
same,normalized growth,"locus YER002W, strain NOP16, stronger effect = lower value",1 (inactive)
same,normalized growth,"locus YER015W, strain faa2, stronger effect = lower value",0.556 (active)
same,normalized growth,"locus YER016W, strain bim1, stronger effect = lower value",0.972 (inactive)
same,normalized growth,"locus YER110C, stronger effect = lower value",1.02 (inactive)
same,normalized growth,"locus YER111C, strain swi4, stronger effect = lower value",0.993 (inactive)
same,normalized growth,"locus YER155C, strain BEM2 (second series), stronger effect = lower value",0.861 (active)
same,normalized growth,"locus YER155C, strain BEM2, stronger effect = lower value",1.04 (inactive)
same,normalized growth,"locus YER167W, strain BCK2, stronger effect = lower value",0.858 (active)
same,normalized growth,"locus YFR010W, strain ubp6, stronger effect = lower value",0.734 (active)
same,normalized growth,"locus YGL078C, strain dbp3, stronger effect = lower value",0.966 (inactive)
same,normalized growth,"locus YGL086W, strain mad1, stronger effect = lower value",0.61 (active)
same,normalized growth,"locus YGL167C, strain pmr1, stronger effect = lower value",0.947 (inactive)
same,normalized growth,"locus YGL173C, strain kem1, stronger effect = lower value",0.874 (active)
same,normalized growth,"locus YGL227W, strain vid30, stronger effect = lower value",0.997 (inactive)
same,normalized growth,"locus YGL240W, strain doc1, stronger effect = lower value",1.01 (inactive)
same,normalized growth,"locus YGL248W, strain PDE1, stronger effect = lower value",0.99 (inactive)
same,normalized growth,"locus YGL253W, strain hxk2, stronger effect = lower value",0.927 (inactive)
same,normalized growth,"locus YGR078C, strain PAC10, stronger effect = lower value",0.594 (active)
same,normalized growth,"locus YGR135W, strain pre9, stronger effect = lower value",0.544 (active)
same,normalized growth,"locus YGR229C, strain SMI1, stronger effect = lower value",0.065 (active) and 1.02 (inactive)
same,normalized growth,"locus YGR252W, strain gcn5, stronger effect = lower value",0.309 (active)
same,normalized growth,"locus YHR013C, strain ard1, stronger effect = lower value",0.872 (inactive)
same,normalized growth,"locus YHR027C, strain rpn1, stronger effect = lower value",0.594 (active)
same,normalized growth,"locus YHR030C, strain SLT2, stronger effect = lower value",0.465 (active) and 1.02 (inactive)
same,normalized growth,"locus YHR079C, strain IRE1 (second series), stronger effect = lower value",0.969 (inactive)
same,normalized growth,"locus YHR079C, strain IRE1, stronger effect = lower value",1 (inactive)
same,normalized growth,"locus YHR094C, strain hxt1, stronger effect = lower value",1 (inactive)
same,normalized growth,"locus YHR129C, strain ARP1, stronger effect = lower value",0.932 (inactive)
same,normalized growth,"locus YHR142W, strain chs7, stronger effect = lower value",0.854 (active)
same,normalized growth,"locus YHR200W, strain rpn10, stronger effect = lower value",0.869 (active)
same,normalized growth,"locus YIL066C, strain RNR3, stronger effect = lower value",0.793 (active)
same,normalized growth,"locus YIL073C, strain SPO22, stronger effect = lower value",0.854 (inactive)
same,normalized growth,"locus YIL125W, strain kgd1, stronger effect = lower value",0.958 (inactive)
same,normalized growth,"locus YIR030C, strain dcg1, stronger effect = lower value",1 (inactive)
same,normalized growth,"locus YJL092W, strain hpr5, stronger effect = lower value",0.942 (inactive)
same,normalized growth,"locus YJL095W, strain BCK1 (second series), stronger effect = lower value",0.919 (active)
same,normalized growth,"locus YJL095W, strain BCK1, stronger effect = lower value",0.494 (active) and 1.04 (inactive)
same,normalized growth,"locus YJL115W, strain asf1, stronger effect = lower value",0.99 (inactive)
same,normalized growth,"locus YJL129C, strain trk1, stronger effect = lower value",0.83 (active)
same,normalized growth,"locus YJL134W, strain LCB3, stronger effect = lower value",0.991 (inactive)
same,normalized growth,"locus YJL154C, strain vps35, stronger effect = lower value",0.982 (inactive)
same,normalized growth,"locus YJL164C, strain tpk1, stronger effect = lower value",0.878 (active)
same,normalized growth,"locus YJL166W, strain qcr8, stronger effect = lower value",0.809 (active)
same,normalized growth,"locus YJL168C, strain set2, stronger effect = lower value",1.01 (inactive)
same,normalized growth,"locus YJL187C, strain SWE1 (second series), stronger effect = lower value",0.85 (active)
same,normalized growth,"locus YJR043C, strain POL32, stronger effect = lower value",0.247 (active)
same,normalized growth,"locus YJR066W, strain TOR1, stronger effect = lower value",0.968 (inactive)
same,normalized growth,"locus YJR075W, strain HOC1, stronger effect = lower value",0.131 (active)
